Measured values as given in paper PMC7862700, “An all-to-all approach to the identification of sequence-specific readers for epigenetic DNA modifications on cytosine”.

Key:
Assay in all cases: DAPPL (digital affinity profiling via proximity ligation, sequencing); 10 mM Tris-HCl pH 7.5, 50 mM NaCl, 1 mM DTT, 4% glycerol, room temperature, 30 min; GST-TFs on glutathione beads, 16-mer random dsDNA library, 0.1% formaldehyde crosslink after washing; high values mean tight binding
[1] = target: T1, FEV (Homo sapiens, UniProt Q99581 1-238); conditions: protein: recombinant; tags: N-terminal GST; dsDNA, one strand shown
T1 sequence: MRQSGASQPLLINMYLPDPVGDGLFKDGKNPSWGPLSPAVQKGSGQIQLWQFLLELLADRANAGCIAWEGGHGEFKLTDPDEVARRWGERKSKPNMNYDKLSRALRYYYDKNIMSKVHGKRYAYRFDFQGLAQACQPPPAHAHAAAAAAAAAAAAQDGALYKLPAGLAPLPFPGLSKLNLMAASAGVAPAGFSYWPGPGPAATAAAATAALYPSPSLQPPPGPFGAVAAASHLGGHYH
In short: (§1)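 Binding signal is given per hexamer as its read frequency for a factor divided by its frequency in the tag-only sample. GST-fused human transcription factors were expressed in yeast, captured on glutathione beads, barcoded with DNA and pooled with that sample, then incubated with 200 nmole of a 16-mer random double-stranded DNA library in Tris/NaCl/DTT/glycerol buffer for 30 min at room temperature. The pools were then washed, crosslinked, proximity-ligated, amplified by PCR and sequenced on an Illumina NextSeq500.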

[2] = target: ETV5 (Homo sapiens, UniProt P41161 1-510); conditions: protein: recombinant; tags: N-terminal GST; dsDNA, one strand shown
In short: as §1

[3] = target: HSF1 (Homo sapiens, UniProt Q00613 1-529); conditions: protein: recombinant; tags: N-terminal GST; chain copies: 3; dsDNA, one strand shown
In short: as §1

[4] = target: T2, SPIC (Homo sapiens, UniProt Q8N5J4 1-248); conditions: protein: recombinant; tags: N-terminal GST; dsDNA, one strand shown
T2 sequence: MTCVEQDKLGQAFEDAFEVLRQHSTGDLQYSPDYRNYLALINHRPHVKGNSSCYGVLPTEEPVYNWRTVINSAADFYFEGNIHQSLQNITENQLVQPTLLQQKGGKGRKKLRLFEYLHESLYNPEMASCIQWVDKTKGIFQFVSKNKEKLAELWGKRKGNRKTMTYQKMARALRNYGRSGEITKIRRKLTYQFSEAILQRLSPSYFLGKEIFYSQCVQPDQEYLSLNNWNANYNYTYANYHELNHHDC
In short: as §1

[5] = target: ELF4 (Homo sapiens, UniProt Q99607 1-663); conditions: protein: recombinant; tags: N-terminal GST; dsDNA, one strand shown
In short: as §1

[6] = target: T3, ELK4 (Homo sapiens, UniProt P28324-2 1-405); conditions: protein: recombinant; tags: N-terminal GST; dsDNA, one strand shown
T3 sequence: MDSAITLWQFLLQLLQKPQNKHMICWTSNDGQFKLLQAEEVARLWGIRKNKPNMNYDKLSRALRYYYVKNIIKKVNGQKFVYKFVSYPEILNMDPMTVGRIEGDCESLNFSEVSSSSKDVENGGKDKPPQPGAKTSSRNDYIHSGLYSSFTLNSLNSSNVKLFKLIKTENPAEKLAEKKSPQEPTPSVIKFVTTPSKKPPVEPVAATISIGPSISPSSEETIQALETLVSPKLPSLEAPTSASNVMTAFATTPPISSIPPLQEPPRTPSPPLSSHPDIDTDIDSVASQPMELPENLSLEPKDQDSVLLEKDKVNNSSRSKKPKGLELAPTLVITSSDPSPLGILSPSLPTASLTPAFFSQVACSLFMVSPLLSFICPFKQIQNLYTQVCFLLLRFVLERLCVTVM
In short: as §1

[7] = target: T4, ETV2 (Homo sapiens, UniProt O00321 1-342); conditions: protein: recombinant; tags: N-terminal GST; dsDNA, one strand shown
T4 sequence: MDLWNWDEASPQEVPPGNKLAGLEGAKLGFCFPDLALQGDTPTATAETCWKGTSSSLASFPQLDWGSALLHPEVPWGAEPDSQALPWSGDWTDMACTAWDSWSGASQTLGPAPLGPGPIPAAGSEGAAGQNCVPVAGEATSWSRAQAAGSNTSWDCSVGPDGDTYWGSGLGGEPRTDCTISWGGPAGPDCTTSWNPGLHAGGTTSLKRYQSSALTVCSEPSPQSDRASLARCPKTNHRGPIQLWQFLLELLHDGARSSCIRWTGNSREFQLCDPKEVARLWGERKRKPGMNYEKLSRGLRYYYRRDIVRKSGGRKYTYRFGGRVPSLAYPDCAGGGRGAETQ
In short: as §1

[8] = target: T5, ELF3 (Homo sapiens, UniProt P78545 1-371); conditions: protein: recombinant; tags: N-terminal GST; dsDNA, one strand shown
T5 sequence: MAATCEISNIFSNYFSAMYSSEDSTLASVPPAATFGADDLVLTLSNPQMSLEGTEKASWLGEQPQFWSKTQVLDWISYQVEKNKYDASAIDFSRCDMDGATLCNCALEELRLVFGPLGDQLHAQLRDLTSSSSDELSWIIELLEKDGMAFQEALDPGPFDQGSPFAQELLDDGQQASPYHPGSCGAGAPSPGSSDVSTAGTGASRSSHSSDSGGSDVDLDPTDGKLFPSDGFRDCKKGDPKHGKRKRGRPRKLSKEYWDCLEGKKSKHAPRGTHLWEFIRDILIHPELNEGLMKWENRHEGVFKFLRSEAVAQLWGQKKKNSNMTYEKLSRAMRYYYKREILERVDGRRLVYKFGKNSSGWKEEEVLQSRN
In short: as §1

[9] = target: CRX (Homo sapiens, UniProt O43186 1-299); conditions: protein: recombinant; tags: N-terminal GST; dsDNA, one strand shown
In short: as §1

[10] = target: ETV1 (Homo sapiens, UniProt P50549 1-477); conditions: protein: recombinant; tags: N-terminal GST; dsDNA, one strand shown
In short: as §1

[11] = target: T6, ERF (Homo sapiens, UniProt P50548 1-548); conditions: protein: recombinant; tags: N-terminal GST; dsDNA, one strand shown
T6 sequence: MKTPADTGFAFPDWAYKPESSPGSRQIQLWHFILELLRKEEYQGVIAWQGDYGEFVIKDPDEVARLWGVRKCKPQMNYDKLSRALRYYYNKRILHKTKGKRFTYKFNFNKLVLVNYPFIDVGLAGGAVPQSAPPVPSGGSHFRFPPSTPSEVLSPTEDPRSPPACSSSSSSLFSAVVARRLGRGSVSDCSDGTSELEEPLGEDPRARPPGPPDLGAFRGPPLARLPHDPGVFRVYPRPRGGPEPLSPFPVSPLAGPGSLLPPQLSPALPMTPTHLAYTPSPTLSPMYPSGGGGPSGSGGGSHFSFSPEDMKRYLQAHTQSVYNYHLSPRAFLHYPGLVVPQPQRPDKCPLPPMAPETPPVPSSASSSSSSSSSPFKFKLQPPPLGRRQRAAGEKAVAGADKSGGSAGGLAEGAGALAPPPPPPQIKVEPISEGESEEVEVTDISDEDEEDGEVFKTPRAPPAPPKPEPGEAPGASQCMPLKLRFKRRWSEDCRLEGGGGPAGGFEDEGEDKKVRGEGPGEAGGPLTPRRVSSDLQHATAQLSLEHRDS
In short: as §1

[12] = target: T7, ETV3L (Homo sapiens, UniProt Q6ZN32 1-361); conditions: protein: recombinant; tags: N-terminal GST; dsDNA, one strand shown
T7 sequence: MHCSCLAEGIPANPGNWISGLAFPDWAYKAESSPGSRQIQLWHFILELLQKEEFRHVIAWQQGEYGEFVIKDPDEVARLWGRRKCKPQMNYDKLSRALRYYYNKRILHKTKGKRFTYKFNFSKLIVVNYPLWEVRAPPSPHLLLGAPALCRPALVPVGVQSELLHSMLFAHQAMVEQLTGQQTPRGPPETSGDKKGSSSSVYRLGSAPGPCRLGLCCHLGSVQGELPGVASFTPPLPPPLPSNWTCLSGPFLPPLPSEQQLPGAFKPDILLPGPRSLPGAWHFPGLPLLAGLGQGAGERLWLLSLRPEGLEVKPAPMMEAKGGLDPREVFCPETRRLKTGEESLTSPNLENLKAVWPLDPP
In short: as §1

[13] = target: T8, ETS2 (Homo sapiens, UniProt P15036 1-469); conditions: protein: recombinant; tags: N-terminal GST; dsDNA, one strand shown
T8 sequence: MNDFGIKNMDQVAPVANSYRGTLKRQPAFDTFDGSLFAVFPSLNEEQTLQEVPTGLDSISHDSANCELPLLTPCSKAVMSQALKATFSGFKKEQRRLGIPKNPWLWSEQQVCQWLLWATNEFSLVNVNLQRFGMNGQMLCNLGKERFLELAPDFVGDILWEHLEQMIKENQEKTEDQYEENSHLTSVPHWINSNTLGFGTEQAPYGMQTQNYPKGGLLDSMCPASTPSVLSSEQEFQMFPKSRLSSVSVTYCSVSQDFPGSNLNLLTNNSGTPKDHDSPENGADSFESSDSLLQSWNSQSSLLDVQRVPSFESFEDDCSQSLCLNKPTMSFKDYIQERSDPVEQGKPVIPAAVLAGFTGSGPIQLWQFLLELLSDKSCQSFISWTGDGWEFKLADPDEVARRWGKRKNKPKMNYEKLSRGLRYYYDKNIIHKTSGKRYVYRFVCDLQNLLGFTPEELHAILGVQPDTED
In short: as §1

[14] = target: T9, SPDEF (Homo sapiens, UniProt O95238 1-335); conditions: protein: recombinant; tags: N-terminal GST; dsDNA, one strand shown
T9 sequence: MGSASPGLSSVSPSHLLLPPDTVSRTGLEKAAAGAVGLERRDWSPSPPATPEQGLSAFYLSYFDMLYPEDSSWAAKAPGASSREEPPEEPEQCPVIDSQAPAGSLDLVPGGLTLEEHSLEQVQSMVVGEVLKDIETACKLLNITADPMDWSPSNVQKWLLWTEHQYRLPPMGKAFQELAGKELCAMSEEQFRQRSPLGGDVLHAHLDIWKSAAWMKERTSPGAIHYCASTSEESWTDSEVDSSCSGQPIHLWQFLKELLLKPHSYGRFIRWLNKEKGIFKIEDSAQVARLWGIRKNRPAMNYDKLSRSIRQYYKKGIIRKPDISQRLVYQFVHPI
In short: as §1

[15] = target: T10, ETV7 (Homo sapiens, UniProt Q9Y603 1-341); conditions: protein: recombinant; tags: N-terminal GST; dsDNA, one strand shown
T10 sequence: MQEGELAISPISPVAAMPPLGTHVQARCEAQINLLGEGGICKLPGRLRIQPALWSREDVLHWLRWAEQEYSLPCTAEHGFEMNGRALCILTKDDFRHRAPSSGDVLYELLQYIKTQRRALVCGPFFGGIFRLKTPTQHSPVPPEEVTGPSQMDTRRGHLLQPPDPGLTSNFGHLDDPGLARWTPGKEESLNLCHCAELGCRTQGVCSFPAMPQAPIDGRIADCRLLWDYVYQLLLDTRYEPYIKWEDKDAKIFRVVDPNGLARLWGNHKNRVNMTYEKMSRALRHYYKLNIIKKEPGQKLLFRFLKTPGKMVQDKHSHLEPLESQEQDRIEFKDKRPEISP
In short: as §1

[16] = target: T11, ELF5 (Homo sapiens, UniProt Q9UKW6-2 1-255); conditions: protein: recombinant; tags: N-terminal GST; dsDNA, one strand shown
T11 sequence: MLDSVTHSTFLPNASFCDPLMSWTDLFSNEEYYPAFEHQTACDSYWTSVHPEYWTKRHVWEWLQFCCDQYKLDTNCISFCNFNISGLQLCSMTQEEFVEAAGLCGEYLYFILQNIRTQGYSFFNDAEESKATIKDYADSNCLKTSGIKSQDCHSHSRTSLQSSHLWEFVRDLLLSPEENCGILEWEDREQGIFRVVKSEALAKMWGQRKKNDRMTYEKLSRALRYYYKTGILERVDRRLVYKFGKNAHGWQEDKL
In short: as §1

[17] = target: T12, ETV3 (Homo sapiens, UniProt P41162-2 1-143); conditions: protein: recombinant; tags: N-terminal GST; dsDNA, one strand shown
T12 sequence: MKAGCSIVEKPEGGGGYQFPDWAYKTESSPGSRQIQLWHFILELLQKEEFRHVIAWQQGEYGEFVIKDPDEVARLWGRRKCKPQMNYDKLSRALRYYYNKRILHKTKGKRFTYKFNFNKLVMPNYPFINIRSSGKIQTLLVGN
In short: as §1

[18] = target: ETV6 (Homo sapiens, UniProt P41212 1-452); conditions: protein: recombinant; tags: N-terminal GST; dsDNA, one strand shown
In short: as §1

Chain of ETV5 (P41161 whole entry): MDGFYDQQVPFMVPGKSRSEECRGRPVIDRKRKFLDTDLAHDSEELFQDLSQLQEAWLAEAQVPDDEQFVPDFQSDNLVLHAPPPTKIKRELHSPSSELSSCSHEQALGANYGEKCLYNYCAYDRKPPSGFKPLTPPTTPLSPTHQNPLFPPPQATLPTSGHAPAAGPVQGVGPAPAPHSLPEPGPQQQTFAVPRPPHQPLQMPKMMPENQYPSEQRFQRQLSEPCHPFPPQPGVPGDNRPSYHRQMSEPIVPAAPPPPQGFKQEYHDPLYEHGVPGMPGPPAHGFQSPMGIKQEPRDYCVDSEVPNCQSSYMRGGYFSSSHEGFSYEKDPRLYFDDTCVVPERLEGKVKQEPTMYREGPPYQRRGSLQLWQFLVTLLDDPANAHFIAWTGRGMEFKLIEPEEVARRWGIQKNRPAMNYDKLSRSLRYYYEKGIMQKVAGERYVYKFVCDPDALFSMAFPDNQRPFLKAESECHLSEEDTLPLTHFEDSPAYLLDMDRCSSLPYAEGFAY
Chain of CRX (O43186 whole entry): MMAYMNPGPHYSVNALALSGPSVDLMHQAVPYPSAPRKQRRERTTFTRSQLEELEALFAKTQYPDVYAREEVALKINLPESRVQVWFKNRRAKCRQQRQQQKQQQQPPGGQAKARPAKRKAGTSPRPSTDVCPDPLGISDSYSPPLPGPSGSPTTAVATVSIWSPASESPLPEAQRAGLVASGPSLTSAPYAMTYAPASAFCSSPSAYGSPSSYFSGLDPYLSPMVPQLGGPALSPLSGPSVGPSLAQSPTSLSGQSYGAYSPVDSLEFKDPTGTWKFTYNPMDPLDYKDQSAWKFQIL
Chain of ETV6 (P41212 whole entry): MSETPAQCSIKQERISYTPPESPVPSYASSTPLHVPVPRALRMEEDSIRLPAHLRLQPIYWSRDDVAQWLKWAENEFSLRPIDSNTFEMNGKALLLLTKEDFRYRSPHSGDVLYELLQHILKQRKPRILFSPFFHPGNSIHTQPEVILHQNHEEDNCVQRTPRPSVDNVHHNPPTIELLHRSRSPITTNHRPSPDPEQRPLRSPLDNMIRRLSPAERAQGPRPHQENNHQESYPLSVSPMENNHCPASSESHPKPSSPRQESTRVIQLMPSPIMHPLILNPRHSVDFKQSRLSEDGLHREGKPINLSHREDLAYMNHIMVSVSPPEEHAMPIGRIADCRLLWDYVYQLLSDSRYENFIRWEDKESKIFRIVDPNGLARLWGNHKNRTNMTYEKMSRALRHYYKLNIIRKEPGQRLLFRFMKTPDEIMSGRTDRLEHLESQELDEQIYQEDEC
Chain of HSF1 (Q00613 whole entry): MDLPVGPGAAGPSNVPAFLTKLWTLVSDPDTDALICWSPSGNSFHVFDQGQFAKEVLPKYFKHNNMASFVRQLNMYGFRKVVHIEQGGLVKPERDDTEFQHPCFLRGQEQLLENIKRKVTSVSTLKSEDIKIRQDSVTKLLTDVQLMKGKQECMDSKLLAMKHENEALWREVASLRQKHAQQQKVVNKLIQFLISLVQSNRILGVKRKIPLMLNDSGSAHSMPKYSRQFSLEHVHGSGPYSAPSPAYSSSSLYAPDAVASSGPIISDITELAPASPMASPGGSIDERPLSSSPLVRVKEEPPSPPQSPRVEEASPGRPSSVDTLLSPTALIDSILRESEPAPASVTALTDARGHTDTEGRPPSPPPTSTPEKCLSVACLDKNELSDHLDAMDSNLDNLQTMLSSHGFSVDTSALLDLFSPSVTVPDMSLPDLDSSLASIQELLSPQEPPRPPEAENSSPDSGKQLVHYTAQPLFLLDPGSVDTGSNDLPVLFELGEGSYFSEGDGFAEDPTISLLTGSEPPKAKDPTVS
Chain of ELF4 (Q99607 whole entry): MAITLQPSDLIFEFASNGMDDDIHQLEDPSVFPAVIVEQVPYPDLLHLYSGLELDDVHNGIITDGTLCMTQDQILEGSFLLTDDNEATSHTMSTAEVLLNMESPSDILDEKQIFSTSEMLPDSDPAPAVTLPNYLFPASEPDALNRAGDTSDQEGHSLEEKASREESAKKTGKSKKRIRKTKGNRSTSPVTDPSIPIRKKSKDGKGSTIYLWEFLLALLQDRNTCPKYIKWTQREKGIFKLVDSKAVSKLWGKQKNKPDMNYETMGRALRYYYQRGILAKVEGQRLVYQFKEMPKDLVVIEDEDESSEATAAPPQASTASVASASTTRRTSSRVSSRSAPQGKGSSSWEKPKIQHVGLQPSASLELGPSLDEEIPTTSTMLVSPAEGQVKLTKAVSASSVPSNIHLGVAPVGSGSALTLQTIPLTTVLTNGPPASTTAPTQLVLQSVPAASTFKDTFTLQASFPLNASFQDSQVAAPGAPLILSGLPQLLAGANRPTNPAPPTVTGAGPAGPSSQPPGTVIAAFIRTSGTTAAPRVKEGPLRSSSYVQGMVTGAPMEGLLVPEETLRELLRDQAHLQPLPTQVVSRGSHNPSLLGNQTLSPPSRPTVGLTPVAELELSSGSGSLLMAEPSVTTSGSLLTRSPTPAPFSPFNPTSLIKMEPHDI
Chain of ETV1 (P50549 whole entry): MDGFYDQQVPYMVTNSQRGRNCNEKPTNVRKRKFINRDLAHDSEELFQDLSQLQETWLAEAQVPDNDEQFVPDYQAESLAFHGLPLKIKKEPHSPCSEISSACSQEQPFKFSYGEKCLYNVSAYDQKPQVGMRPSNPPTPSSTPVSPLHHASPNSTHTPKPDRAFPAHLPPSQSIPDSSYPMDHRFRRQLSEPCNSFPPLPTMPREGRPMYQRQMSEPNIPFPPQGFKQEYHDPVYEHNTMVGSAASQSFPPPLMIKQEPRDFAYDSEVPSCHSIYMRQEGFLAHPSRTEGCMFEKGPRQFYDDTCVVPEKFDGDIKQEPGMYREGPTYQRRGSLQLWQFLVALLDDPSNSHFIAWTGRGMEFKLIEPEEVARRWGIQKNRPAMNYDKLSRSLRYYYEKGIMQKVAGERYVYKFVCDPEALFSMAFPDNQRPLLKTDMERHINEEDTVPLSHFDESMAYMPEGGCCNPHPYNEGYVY

Sequence	binding signal [1]	binding signal [2]	binding signal [3]	binding signal [4]	binding signal [5]	binding signal [6]	binding signal [7]	binding signal [8]	binding signal [9]	binding signal [10]	binding signal [11]	binding signal [12]	binding signal [13]	binding signal [14]	binding signal [15]	binding signal [16]	binding signal [17]	binding signal [18]
AATATG	1.12 fold enrichment (6-mer frequency, TF over GST control)	1.2 fold enrichment (6-mer frequency, TF over GST control)	1.12 fold enrichment (6-mer frequency, TF over GST control)	1.28 fold enrichment (6-mer frequency, TF over GST control)	1.16 fold enrichment (6-mer frequency, TF over GST control)	1.18 fold enrichment (6-mer frequency, TF over GST control)	1.07 fold enrichment (6-mer frequency, TF over GST control)	1.21 fold enrichment (6-mer frequency, TF over GST control)	1.1 fold enrichment (6-mer frequency, TF over GST control)	1.13 fold enrichment (6-mer frequency, TF over GST control)	1.07 fold enrichment (6-mer frequency, TF over GST control)	1.15 fold enrichment (6-mer frequency, TF over GST control)	1.15 fold enrichment (6-mer frequency, TF over GST control)	1.08 fold enrichment (6-mer frequency, TF over GST control)	1.21 fold enrichment (6-mer frequency, TF over GST control)	1.1 fold enrichment (6-mer frequency, TF over GST control)	1.14 fold enrichment (6-mer frequency, TF over GST control)	1.14 fold enrichment (6-mer frequency, TF over GST control)
CATTTA	1.23 fold enrichment (6-mer frequency, TF over GST control)	1.22 fold enrichment (6-mer frequency, TF over GST control)	1.13 fold enrichment (6-mer frequency, TF over GST control)	1.17 fold enrichment (6-mer frequency, TF over GST control)	1.14 fold enrichment (6-mer frequency, TF over GST control)	1.17 fold enrichment (6-mer frequency, TF over GST control)	1.34 fold enrichment (6-mer frequency, TF over GST control)	1.2 fold enrichment (6-mer frequency, TF over GST control)	1.36 fold enrichment (6-mer frequency, TF over GST control)	1.22 fold enrichment (6-mer frequency, TF over GST control)	1.23 fold enrichment (6-mer frequency, TF over GST control)	1.24 fold enrichment (6-mer frequency, TF over GST control)	1.31 fold enrichment (6-mer frequency, TF over GST control)	1.22 fold enrichment (6-mer frequency, TF over GST control)	1.27 fold enrichment (6-mer frequency, TF over GST control)	1.11 fold enrichment (6-mer frequency, TF over GST control)	1.23 fold enrichment (6-mer frequency, TF over GST control)	1.13 fold enrichment (6-mer frequency, TF over GST control)
